Laboratory results as given in ChEMBL document CHEMBL2218924, “A broad activity screen in support of a chemogenomic map for kinase signalling research and drug discovery” (Biochem J, 2013).

What follows are compounds tested against MAP kinase-activated protein kinase 3 (Homo sapiens) (UniProt Q16644). Settings: at 10 µM.
Chain of MAP kinase-activated protein kinase 3 (Homo sapiens) (Q16644 whole entry, looked up): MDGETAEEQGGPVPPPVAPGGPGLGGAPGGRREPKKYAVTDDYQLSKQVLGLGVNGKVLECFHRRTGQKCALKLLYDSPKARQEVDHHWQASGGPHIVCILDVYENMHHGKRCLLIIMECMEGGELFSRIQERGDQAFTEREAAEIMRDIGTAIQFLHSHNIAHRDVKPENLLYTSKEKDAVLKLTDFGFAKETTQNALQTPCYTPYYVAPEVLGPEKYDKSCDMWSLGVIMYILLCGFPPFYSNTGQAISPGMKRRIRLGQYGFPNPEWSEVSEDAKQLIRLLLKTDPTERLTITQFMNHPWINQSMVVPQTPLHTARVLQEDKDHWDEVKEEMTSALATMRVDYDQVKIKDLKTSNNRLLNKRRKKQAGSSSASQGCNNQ
With `N#C/C(=C1/Nc2ccccc2S1)c1ccnc(NCCc2cccnc2)n1` the residual activity was 68%. In the case of `N#Cc1c(NC(=O)c2cccc3ccccc23)sc2c1CCCC2`, the residual activity is reported as 88%. `CN(C)S(=O)(=O)c1ccc2c(c1)/C(=C/c1cc3c([nH]1)CCCC3)C(=O)N2` gave a residual activity of 92%. `O=C1Cc2c([nH]c3ccc(Br)cc23)-c2ccccc2N1` was tested, and the residual activity was 89%. With `Nc1n[nH]c2nc3ccccc3nc12` the residual activity was 94%. In the case of `O=C1Cc2c([nH]c3ccc([N+](=O)[O-])cc23)-c2ccccc2N1`, the residual activity is reported as 53%. `O=C(Nc1nc2ccccc2n1CCN1CCOCC1)c1cccc([N+](=O)[O-])c1` gave a residual activity of 84%. `Nc1ncnc2c1cnn2-c1ccccc1` was tested, and the residual activity was 92%. Compound `Fc1ccc(-c2nc3n(c2-c2ccncc2)CCS3)cc1` has a residual activity of 100%. Work on `Cc1cc(C)c(/C=C2\C(=O)Nc3ccccc32)[nH]1` yielded a residual activity of 101%. For `Cn1c2ccccc2c2c3c(c4c5ccccc5n(CCC#N)c4c21)CNC3=O`, the residual activity was 77%. Compound `CCOC(=O)c1c(C)[nH]c(/C=C2\C(=O)Nc3ccccc32)c1C` has a residual activity of 95%. `COc1cc2c(cc1OC)-c1n[nH]c(Nc3cccc(F)c3)c1C2` gave a residual activity of 99%. Work on `O=C1NC(=O)C(c2cn(CCCO)c3ncccc23)=C1c1cnccn1` yielded a residual activity of 100%. Work on `NC(=O)Nc1sc(-c2ccc(F)cc2)cc1C(N)=O` yielded a residual activity of 86%. For `CN([C@@H](Cc1ccc(OS(=O)(=O)c2cccc3cnccc23)cc1)C(=O)N1CCN(c2ccccc2)CC1)S(=O)(=O)c1cccc2cnccc12`, the residual activity was 78%.

Each compound was assayed against Serine/threonine-protein kinase MARK1 (Homo sapiens) (UniProt Q9P0L2). Settings: at 1 µM.
Chain of Serine/threonine-protein kinase MARK1 (Homo sapiens) (Q9P0L2 whole entry, looked up): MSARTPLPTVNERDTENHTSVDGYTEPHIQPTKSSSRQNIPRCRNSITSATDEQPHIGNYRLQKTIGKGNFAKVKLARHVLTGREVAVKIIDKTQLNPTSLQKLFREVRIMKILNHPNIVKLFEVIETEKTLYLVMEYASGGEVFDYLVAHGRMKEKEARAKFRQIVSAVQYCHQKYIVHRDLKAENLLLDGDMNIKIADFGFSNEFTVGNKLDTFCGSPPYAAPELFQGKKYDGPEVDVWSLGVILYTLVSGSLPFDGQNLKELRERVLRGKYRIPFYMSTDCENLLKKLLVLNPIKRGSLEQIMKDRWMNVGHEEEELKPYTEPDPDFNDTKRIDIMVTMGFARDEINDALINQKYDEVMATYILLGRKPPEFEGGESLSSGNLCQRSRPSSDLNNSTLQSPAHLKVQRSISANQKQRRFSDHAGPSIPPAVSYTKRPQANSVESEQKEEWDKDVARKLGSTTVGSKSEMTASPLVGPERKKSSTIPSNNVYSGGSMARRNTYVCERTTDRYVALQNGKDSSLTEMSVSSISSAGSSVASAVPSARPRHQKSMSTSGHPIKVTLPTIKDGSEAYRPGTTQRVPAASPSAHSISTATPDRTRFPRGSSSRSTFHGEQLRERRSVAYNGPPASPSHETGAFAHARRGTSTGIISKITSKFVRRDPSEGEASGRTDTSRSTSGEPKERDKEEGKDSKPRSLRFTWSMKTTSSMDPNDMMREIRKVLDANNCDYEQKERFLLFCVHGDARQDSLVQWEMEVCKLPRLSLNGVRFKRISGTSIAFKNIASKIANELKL
Compound `CCN1/C(=C/C(C)=O)Sc2ccc(OC)cc21` has a residual activity of 67%. In the case of `N#Cc1c(NC(=O)c2cccc3ccccc23)sc2c1CCCC2`, the residual activity is reported as 100%. Work on `CN(C)S(=O)(=O)c1ccc2c(c1)/C(=C/c1cc3c([nH]1)CCCC3)C(=O)N2` yielded a residual activity of 24%. `O=C1Cc2c([nH]c3ccc(Br)cc23)-c2ccccc2N1` showed a residual activity of 51%. Compound `CC(C)[C@H](CO)Nc1nc(Nc2cc(N)cc(Cl)c2)c2ncn(C(C)C)c2n1` has a residual activity of 92%. In the case of `O=S(=O)(NCCNC/C=C/c1ccc(Br)cc1)c1cccc2cnccc12`, the residual activity is reported as 76%. Work on `Nc1n[nH]c2nc3ccccc3nc12` yielded a residual activity of 75%. With `Cn1sc(=O)n(Cc2ccccc2)c1=O` the residual activity was 76%. In the case of `O=C1Cc2c([nH]c3ccc([N+](=O)[O-])cc23)-c2ccccc2N1`, the residual activity is reported as 34%. `O=C(Nc1nc2ccccc2n1CCN1CCOCC1)c1cccc([N+](=O)[O-])c1` showed a residual activity of 80%. Work on `Nc1ncnc2c1cnn2-c1ccccc1` yielded a residual activity of 89%. For `Cc1cc(C)c(/C=C2\C(=O)Nc3ccccc32)[nH]1`, the residual activity was 65%. In the case of `Cn1c2ccccc2c2c3c(c4c5ccccc5n(CCC#N)c4c21)CNC3=O`, the residual activity is reported as 4%. For `CCOC(=O)c1c(C)[nH]c(/C=C2\C(=O)Nc3ccccc32)c1C`, the residual activity was 89%. `COc1cc2c(cc1OC)-c1n[nH]c(Nc3cccc(F)c3)c1C2` showed a residual activity of 73%. Compound `N#C/C(=C\c1ccc(O)c(O)c1)C(=O)NCc1ccccc1` has a residual activity of 85%. `COc1ccc(Cl)cc1NC(=O)Nc1cc(C)nc2ccccc12` gave a residual activity of 86%. `CC(C)(C)c1nc2c3ccc(F)cc3c3c(=O)[nH]ccc3c2[nH]1` showed a residual activity of 29%. Compound `NC(=O)c1ccc(-c2nc(-c3ccc4c(c3)OCCO4)c(-c3ccccn3)[nH]2)cc1` has a residual activity of 96%. With `O=C1NC(=O)C(c2cn(CCCO)c3ncccc23)=C1c1cnccn1` the residual activity was 81%. In the case of `NC(=O)Nc1sc(-c2ccc(F)cc2)cc1C(N)=O`, the residual activity is reported as 57%. Work on `CN([C@@H](Cc1ccc(OS(=O)(=O)c2cccc3cnccc23)cc1)C(=O)N1CCN(c2ccccc2)CC1)S(=O)(=O)c1cccc2cnccc12` yielded a residual activity of 99%.

The compounds below were run against Serine/threonine-protein kinase MARK1 (Homo sapiens) (UniProt Q9P0L2). Settings: at 10 µM.
`CCN1/C(=C/C(C)=O)Sc2ccc(OC)cc21` gave a residual activity of 65%. Work on `N#Cc1c(NC(=O)c2cccc3ccccc23)sc2c1CCCC2` yielded a residual activity of 92%. In the case of `CN(C)S(=O)(=O)c1ccc2c(c1)/C(=C/c1cc3c([nH]1)CCCC3)C(=O)N2`, the residual activity is reported as 17%. `O=C1Cc2c([nH]c3ccc(Br)cc23)-c2ccccc2N1` showed a residual activity of 12%. `CC(C)[C@H](CO)Nc1nc(Nc2cc(N)cc(Cl)c2)c2ncn(C(C)C)c2n1` showed a residual activity of 38%. `O=S(=O)(NCCNC/C=C/c1ccc(Br)cc1)c1cccc2cnccc12` gave a residual activity of 37%. For `Nc1n[nH]c2nc3ccccc3nc12`, the residual activity was 74%. `Cn1sc(=O)n(Cc2ccccc2)c1=O` was tested, and the residual activity was 70%. In the case of `O=C1Cc2c([nH]c3ccc([N+](=O)[O-])cc23)-c2ccccc2N1`, the residual activity is reported as 28%. Work on `O=C(Nc1nc2ccccc2n1CCN1CCOCC1)c1cccc([N+](=O)[O-])c1` yielded a residual activity of 81%. In the case of `Nc1ncnc2c1cnn2-c1ccccc1`, the residual activity is reported as 88%. With `COc1ccc(COc2ccc(Cc3cnc(N)nc3N)cc2OC)cc1` the residual activity was 71%. With `Cc1cc(C)c(/C=C2\C(=O)Nc3ccccc32)[nH]1` the residual activity was 20%. With `Cn1c2ccccc2c2c3c(c4c5ccccc5n(CCC#N)c4c21)CNC3=O` the residual activity was 5%. With `CCOC(=O)c1c(C)[nH]c(/C=C2\C(=O)Nc3ccccc32)c1C` the residual activity was 87%. For `COc1cc2c(cc1OC)-c1n[nH]c(Nc3cccc(F)c3)c1C2`, the residual activity was 48%. `N#C/C(=C\c1ccc(O)c(O)c1)C(=O)NCc1ccccc1` gave a residual activity of 88%. `COc1ccc(Cl)cc1NC(=O)Nc1cc(C)nc2ccccc12` showed a residual activity of 77%. `CC(C)(C)c1nc2c3ccc(F)cc3c3c(=O)[nH]ccc3c2[nH]1` was tested, and the residual activity was 14%. Compound `NC(=O)c1ccc(-c2nc(-c3ccc4c(c3)OCCO4)c(-c3ccccn3)[nH]2)cc1` has a residual activity of 89%. Compound `O=C1NC(=O)C(c2cn(CCCO)c3ncccc23)=C1c1cnccn1` has a residual activity of 79%. Work on `NC(=O)Nc1sc(-c2ccc(F)cc2)cc1C(N)=O` yielded a residual activity of 17%. Work on `CN([C@@H](Cc1ccc(OS(=O)(=O)c2cccc3cnccc23)cc1)C(=O)N1CCN(c2ccccc2)CC1)S(=O)(=O)c1cccc2cnccc12` yielded a residual activity of 98%.
